The text below walks through data of PubChem BioAssay (NCATS).

Results filed as inconclusive are left out. Calls of active or inactive are those of the source. Unless noted, calls follow the shape of the dose curve; as a rule, active = well fitted curve in the direction sought with a large enough effect; inconclusive = small, poorly fitted or top-dose-only effect, or another doubt; inactive = no such curve, though single readings can be large; an effect the other way counts as inactive or inconclusive.

For test [1], the target named is Glutathione peroxidase 1 (Homo sapiens) (UniProt P07203). Nature of the test: Primary qHTS Assay for Inhibitors of Recombinant Selenoprotein Glutathione Peroxidase 1 (GPX1) (AID 1845191). Also: nearly all actives have a fitted effect of over 65% in size. Summed up: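 GR-coupled readout: NADPH consumption tracked by fluorescence, ex 340/em 450 nm, at t=0 and after 15 min at RT. Final mix 10 nM GPX1, 1 mM GSH, 0.5 mM CHP, 0.5 mM NADPH, 100 nM GR, 0.01% BSA, following 30 min enzyme–compound preincubation.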
Glutathione peroxidase 1 (Homo sapiens), sequence (P07203 whole entry, looked up): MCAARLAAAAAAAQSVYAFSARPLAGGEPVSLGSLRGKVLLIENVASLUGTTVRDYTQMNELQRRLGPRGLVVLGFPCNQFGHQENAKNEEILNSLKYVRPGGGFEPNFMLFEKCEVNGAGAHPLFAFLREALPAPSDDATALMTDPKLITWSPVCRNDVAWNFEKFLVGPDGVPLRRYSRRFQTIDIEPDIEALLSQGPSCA

Test [2] has as its target Pyruvate kinase (Leishmania mexicana) (UniProt Q27686). Kind of test: qHTS Validation Assay for Activators of Leishmania Mexicana Pyruvate Kinase (AID 959). The procedure, abridged:
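Substrate mix (0.5 mM PEP, 0.1 mM ADP, 7 mM MgCl2, 50 mM KCl, pH 7.2 imidazole) received compound by pin tool, then 0.2 nM LmPYK E451W. After 1 h at room temperature, PKLight was added and luminescence measured.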

Test [3] can be described thus: Validation screen for small molecules that induce DNA re-replication in MCF 10A normal breast cells (AID 463097). Also: 0% is about no effect; nearly all actives have a fitted effect of over 60% in size. Summed up:
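Read-out is Hoechst total nuclear intensity by fluorescence scanning imager, flagging increased high-DNA-content nuclei. Compounds were incubated with MCF 10A cells for 48 hr (37 C, 5% CO2) before 40 min staining.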

The nature of test [4]: Quantitative high throughput screen for delayed death inhibitors of the malarial parasite plastid, 96 hour incubation (AID 488745). Also: % is scaled to controls: 0 for no effect and ±100 for the full control effect; nearly all actives have a fitted effect of over 70% in size. Summed up: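 Decreased firefly luciferase luminescence indicates inhibited growth of reporter-integrated P. falciparum after two generations (96 h, 37 C, 5% CO2). Infected erythrocytes at 0.1% parasitemia, 2% hematocrit, in Albumax-supplemented RPMI 1640.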

Test [5] can be described thus: qHTS for differential inhibitors of proliferation of Plasmodium falciparum line 3D7 (AID 1876). Also: potency is read from the fitted curve at half-maximal effect. On the technique in general: Quantitative high-throughput screening tests each substance at several concentrations.
Test [6] has as its target RecQ-like DNA helicase BLM (Homo sapiens) (UniProt P54132). Kind of test: qHTS Validation Assay for Inhibitors of Bloom's syndrome helicase (BLM) (AID 2364).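 Also: plate controls were DMSO vehicle for no effect and enzyme-free control for full effect.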 Summed up: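 50 nM BLM preincubated 15 min at room temperature with compound in pH 8.0 Tris buffer containing 2.5 ug/ml poly(dI-dC); started with 200 nM TAMRA/BHQ-2 forked duplex and 2 mM ATP (final). Unwinding read as TAMRA fluorescence increase, two reads 2 h apart.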

In test [7] the target is Lysosomal acid glucosylceramidase (Homo sapiens) (UniProt P04062). Kind of test: Glucocerebrosidase-p2 (AID 348; in the data active = potency below about 10 µM; also: potency is read from the fitted curve at half-maximal effect). The settings on record: purified GBA, blue fluorogenic substrate, 40 min. Summed up: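 Normal human glucocerebrosidase (0.2 nM) with blue fluorogenic substrate (80 uM final) in citrate/phosphate pH 5.9 with 10mM sodium taurocholate, 0.01% tween-20; 40 min RT, NaOH/glycine stop; fluorescence Ex 365/Em 440; AC50 from a titration from 0.6 nM upwards.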
Lysosomal acid glucosylceramidase (Homo sapiens), sequence (P04062 whole entry, looked up): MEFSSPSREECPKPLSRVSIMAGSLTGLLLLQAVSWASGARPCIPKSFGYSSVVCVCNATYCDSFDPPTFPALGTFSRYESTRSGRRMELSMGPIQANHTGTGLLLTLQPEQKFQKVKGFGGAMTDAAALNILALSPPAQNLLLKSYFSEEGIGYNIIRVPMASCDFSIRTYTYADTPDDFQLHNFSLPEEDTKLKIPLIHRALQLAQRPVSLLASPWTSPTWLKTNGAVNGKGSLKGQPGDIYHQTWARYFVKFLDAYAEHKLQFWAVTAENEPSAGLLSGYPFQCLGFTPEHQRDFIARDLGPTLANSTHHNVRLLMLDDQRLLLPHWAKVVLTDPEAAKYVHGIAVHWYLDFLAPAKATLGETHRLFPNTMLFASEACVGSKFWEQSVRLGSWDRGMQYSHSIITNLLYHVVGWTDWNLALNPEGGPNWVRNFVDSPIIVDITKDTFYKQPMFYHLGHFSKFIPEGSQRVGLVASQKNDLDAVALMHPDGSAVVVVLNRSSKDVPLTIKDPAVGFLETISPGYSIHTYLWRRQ

The nature of test [8]: Cell Viability - BJ (AID 421; calls by dose curve;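 also: potency is read from the fitted curve at half-maximal effect; cells exposed to compound for 40 hours at 37 °C before readout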). The settings on record: BJ fibroblast viability, qHTS. The procedure, abridged:
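Normal human BJ foreskin fibroblasts, 1500/well in complete medium, treated 40 hr at 37 °C. Cellular ATP by CellTiter-Glo luminescence; normalized to DMSO and 100 uM tamoxifen, AC50 from Hill fit.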

Test [9] is described as follows: Cell Viability - HepG2 (AID 433; calls by dose curve;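 also: potency is read from the fitted curve at half-maximal effect; cells exposed to compound for 40 hours; potency for ATP loss meaning cytotoxicity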). The following applies: qHTS. The procedure, abridged:
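Cytotoxicity read as ATP loss (CellTiter-Glo luminescence) after 40 hr compound exposure of HepG2, 1500 cells/well, 37 °C. AC50 by Hill equation; 0% set by DMSO, 100% inhibition by 100 uM tamoxifen.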

Test [10] in a line: Cell Viability - MRC5 (AID 434; calls by dose curve;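 also: potency is read from the fitted curve at half-maximal effect; cells exposed to compound for 40 hours at 37 °C; potency reflects cytotoxicity seen as loss of intracellular ATP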). The settings on record: MRC5 lung fibroblast viability, qHTS. The procedure, abridged: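 ATP luminescence read-out (CellTiter-Glo, 20 min RT) after 40 hr, 37 °C compound exposure of 1500 MRC5 cells/well. Data normalized to DMSO (basal) and 100 uM tamoxifen (100% inhibition); AC50 from standard Hill equation.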
Test [11] can be described thus: Cell Viability - N2a (AID 540).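 Also: plate controls were DMSO alone for no effect and tamoxifen control for full effect; nearly all actives have a fitted effect of over 45% in size.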 The following applies: N2a mouse neuroblastoma cell viability; at 92.2 µM (top of the series). Summed up:
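CellTiter-Glo ATP luminescence, read 20 min after reagent at room temperature, reported viability following 40 h compound treatment at 37 °C. N2a mouse neuroblastoma cells seeded 1500/well; Hill equation gave AC50.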

Test [12] is described as follows: Cell Viability - NIH 3T3 (AID 541).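 Also: cells exposed to compound for 40 hours; plate controls were DMSO alone for no effect and tamoxifen positive control for full effect; nearly all actives have a fitted effect of over 25% in size.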 The following applies: NIH 3T3 cell viability, qHTS; at 92.2 µM (top of the series). Summed up:
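Intracellular ATP (CellTiter-Glo luminescence, 20 min at room temperature) measured after 40 hr compound exposure at 37 °C of 1000 NIH 3T3 mouse fibroblasts/well in complete medium; AC50 derived by Hill-equation modelling of qHTS concentration-response curves.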

Test [13] is described as follows: Cell Viability - Renal Proximal Tubule (AID 545).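 Also: cells exposed to compound for 40 hours; 0% = DMSO only and -100% = 100 µM tamoxifen; nearly all actives have a fitted effect of over 40% in size.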 The procedure, abridged: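 Viability taken as intracellular ATP (CellTiter-Glo luminescence) after 40 hr, 37 °C compound treatment of primary proximal tubule cells from rat kidney, 1000 cells/well; Hill-equation fits of qHTS concentration-response data gave AC50.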
The nature of test [14]: Cell Viability - Mesenchymal (AID 546).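 Also: cells exposed to compound for 40 hours before reading; 0% = DMSO only and -100% = 100 µM tamoxifen.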 The procedure, abridged:
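Human renal mesenchymal cells (glomerulus-derived), 1000 cells/well, 5 hr 37 °C pre-incubation; compound 40 hr, 37 °C; CellTiter-Glo, 20 min RT; luminescence; AC50 via Hill equation.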

The target of test [15] is Estrogen receptor (Homo sapiens) (UniProt P03372). Nature of the test: qHTS assay for small molecule agonists of estrogen receptor alpha signaling (AID 588514; calls by dose curve;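 also: 0% = vehicle only and 100% = reference agonist; nearly all actives have a fitted effect of over 70% in size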). Summed up:
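EC50 and efficacy came from Hill fits of beta-lactamase reporter signal (CCF4 dye, 2 h at room temperature) scaled between DMSO and 20 nM 17-beta-estradiol. Agonist mode: HEK293 ER-alpha-UAS-bla cells in charcoal/dextran-stripped serum medium, 18 h compound exposure at 37 C.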

A short description of test [16]: qHTS profiling of the MIPE4 collection as inhibitors of Plasmodium falciparum (DD2) proliferation (Rep 2) (AID 743346; call rule not given here). The settings on record: P. falciparum Dd2 in erythrocytes, SYBR Green DNA, 72 h; at 28.5 µM (top of the series) unless noted. The procedure, abridged:
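Parasite DNA was quantified by SYBR Green I fluorescence (ex 485, em 535 nm) after overnight lysis in saponin/Triton buffer at room temperature. Cultures at 0.3% parasitemia and 2.5% hematocrit were first exposed to compound for 72 h at 37 C; signals were normalised to artemisinin (0.29 uM) and vehicle wells.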

The next test concerns DIV17. Kind of test: qHTS profiling for inhibitors of Plasmodium falciparum proliferation (AID 504749). Also: nearly all actives have a fitted effect of over 60% in size. Also: potency is read from the fitted curve at half-maximal effect. The settings on record: P. falciparum in erythrocytes, SYBR Green DNA, 72 h; series mostly up to 28.7 µM. Summed up: (§1)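 Each compound contacts P. falciparum-infected red blood cells for 72 h at 37 C; lysis buffer (Tris, EDTA, saponin, Triton X, SYBR Green I) is added and fluorescence measured next morning; values normalized to controls.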

Another test relates to ICS. The test is described as above. The settings on record: P. falciparum in erythrocytes, SYBR Green DNA, 72 h; series mostly up to 28.7 µM. The procedure, abridged: as §1
A further test relates to W2. The description is as above. The following applies: P. falciparum in erythrocytes, SYBR Green DNA, 72 h; series mostly up to 28.7 µM. The procedure, abridged: as §1
Test [17] in a line: Confirmatory qHTS for VERO E6 Cytotoxicity Assay: Counterscreen for SARS-CoV-2 CPE Assay (AID 1508605; calls by dose curve; also: % is scaled to controls: 0 for no effect and ±100 for the full control effect; nearly all actives have a fitted effect of over 60% in size).

Estrogen receptor (Homo sapiens), sequence (P03372 whole entry, looked up): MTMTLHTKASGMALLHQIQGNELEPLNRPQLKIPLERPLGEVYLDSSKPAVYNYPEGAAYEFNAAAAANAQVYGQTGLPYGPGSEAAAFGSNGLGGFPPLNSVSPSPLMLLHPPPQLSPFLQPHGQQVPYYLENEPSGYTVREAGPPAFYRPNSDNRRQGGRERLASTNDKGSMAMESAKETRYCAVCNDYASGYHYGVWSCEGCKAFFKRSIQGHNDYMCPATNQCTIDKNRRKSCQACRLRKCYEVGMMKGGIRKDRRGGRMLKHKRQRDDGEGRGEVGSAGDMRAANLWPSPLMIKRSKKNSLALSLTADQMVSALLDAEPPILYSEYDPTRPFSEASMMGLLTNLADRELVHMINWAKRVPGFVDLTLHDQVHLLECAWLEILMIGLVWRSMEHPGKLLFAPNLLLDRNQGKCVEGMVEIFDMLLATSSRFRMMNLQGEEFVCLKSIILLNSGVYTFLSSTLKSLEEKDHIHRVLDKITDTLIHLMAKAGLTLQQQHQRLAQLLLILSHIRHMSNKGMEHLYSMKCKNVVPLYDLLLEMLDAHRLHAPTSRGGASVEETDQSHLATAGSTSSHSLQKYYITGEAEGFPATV
RecQ-like DNA helicase BLM (Homo sapiens), sequence (P54132 whole entry, looked up): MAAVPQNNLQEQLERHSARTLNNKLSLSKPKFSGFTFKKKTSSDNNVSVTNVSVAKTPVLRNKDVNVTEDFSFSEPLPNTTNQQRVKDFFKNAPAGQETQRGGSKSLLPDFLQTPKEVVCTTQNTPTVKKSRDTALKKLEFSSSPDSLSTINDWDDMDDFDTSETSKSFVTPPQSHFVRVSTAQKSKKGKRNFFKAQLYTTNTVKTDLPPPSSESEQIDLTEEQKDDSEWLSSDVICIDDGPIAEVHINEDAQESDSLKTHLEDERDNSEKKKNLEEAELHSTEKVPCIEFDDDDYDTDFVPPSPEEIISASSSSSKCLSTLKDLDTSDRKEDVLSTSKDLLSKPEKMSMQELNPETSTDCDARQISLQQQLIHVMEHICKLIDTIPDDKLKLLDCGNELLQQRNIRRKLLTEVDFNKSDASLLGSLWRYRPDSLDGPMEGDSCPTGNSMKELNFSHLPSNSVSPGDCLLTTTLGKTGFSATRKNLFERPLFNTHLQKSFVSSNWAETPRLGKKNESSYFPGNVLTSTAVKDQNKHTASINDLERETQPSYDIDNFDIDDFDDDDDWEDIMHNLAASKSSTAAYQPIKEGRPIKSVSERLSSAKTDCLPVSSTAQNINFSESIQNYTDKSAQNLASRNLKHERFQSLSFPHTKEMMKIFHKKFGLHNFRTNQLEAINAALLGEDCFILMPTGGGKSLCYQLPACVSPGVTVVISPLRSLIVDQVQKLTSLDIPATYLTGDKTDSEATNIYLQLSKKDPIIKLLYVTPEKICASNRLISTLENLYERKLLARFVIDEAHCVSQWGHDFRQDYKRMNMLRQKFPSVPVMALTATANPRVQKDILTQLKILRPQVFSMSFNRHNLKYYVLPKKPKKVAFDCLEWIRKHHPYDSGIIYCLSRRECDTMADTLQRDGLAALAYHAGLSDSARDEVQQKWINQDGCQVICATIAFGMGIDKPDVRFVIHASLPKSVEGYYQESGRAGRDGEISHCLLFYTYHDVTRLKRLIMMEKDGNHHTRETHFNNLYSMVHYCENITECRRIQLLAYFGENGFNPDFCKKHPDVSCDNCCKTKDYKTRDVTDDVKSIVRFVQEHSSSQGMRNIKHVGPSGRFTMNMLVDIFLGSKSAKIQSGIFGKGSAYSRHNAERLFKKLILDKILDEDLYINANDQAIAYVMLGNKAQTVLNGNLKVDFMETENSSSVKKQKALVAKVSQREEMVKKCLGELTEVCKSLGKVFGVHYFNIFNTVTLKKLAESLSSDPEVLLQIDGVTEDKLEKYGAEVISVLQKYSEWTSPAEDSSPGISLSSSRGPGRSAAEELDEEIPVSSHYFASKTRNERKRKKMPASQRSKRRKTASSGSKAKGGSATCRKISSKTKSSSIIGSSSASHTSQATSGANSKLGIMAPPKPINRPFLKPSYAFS
Pyruvate kinase (Leishmania mexicana), sequence (Q27686 2-499 E452W): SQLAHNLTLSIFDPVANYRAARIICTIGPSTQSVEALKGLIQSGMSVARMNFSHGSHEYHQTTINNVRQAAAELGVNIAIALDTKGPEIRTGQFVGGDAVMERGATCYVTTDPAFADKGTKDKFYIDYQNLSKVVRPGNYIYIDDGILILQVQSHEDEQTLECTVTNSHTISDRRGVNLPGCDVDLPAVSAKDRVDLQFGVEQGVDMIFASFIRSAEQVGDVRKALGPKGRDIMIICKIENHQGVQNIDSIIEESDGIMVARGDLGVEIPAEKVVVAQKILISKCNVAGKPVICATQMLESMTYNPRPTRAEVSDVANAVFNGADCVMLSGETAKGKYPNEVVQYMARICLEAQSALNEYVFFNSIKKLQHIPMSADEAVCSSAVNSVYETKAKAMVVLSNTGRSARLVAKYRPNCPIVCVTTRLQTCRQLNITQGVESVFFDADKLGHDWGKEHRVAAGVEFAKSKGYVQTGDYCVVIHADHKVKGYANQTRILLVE

Take `CN(C(=O)Cc1ccccc1)[C@H](CN1CCCC1)c1ccccc1`: the Potency entry in [1] was “inactive”.
As for `N#CC(C#N)=Cc1ccc([N+](=O)[O-])c(O)c1`, the Potency in [2] is 20 µM (active). Besides, the Potency entry in test [3] and in test [4] was “inactive” throughout.
Turning to `CN1CCc2cc(O)cc3c2C1Cc1ccc(O)c(O)c1-3` (stereo not given), the Potency in [5] is 11.2 µM (active). Further, the Potency result in test [6] was “inactive”.
Consider `O=C1C2CCN(CC2)C1(CO)CO`, for which the Potency in test [7] is > 11.4 µM (inactive).
Take `CC(C)(c1ccc(OCC2CO2)cc1)c1ccc(OCC2CO2)cc1` (stereo not given): the Potency in test [8], in test [9] and in test [10] was > 92 µM (inactive) in each case. Also, the activity change, negative = cytotoxicity in [11] was -4.11% (inactive); in [12], -5.07% (inactive). The call in [13] and in test [14] was inactive. Further, the Potency entry in [15] is “inactive”.
Turning to `O=C1CC[C@@]2(O)[C@H]3Cc4ccc(O)c5c4C2(CCN3CC2CC2)[C@H]1O5`, in test [16], the parasite growth, % of control (lower = inhibition) was 59.1%.
On the same count and under the same terms, then `Cc1ncc(C[n+]2csc(CCO)c2C)c(=O)[nH]1`, with 113%.
`O=C(O)c1ccccc1-c1c2cc(Br)c(=O)cc-2oc2[c]([Hg])c(O)c(Br)cc12`: the Potency result in the test on DIV17, in the test with ICS and with W2 was “inactive” each time.
As for `CC(C)[C@@]1(NC(=O)[C@H]2CC3c4cccc5[nH]cc(c45)C[C@H]3N(C)C2)O[C@@]2(O)C3CCCN3C(=O)[C@@H](Cc3ccccc3)N2C1=O` (stereo not given in full), the Potency in the test on DIV17 is 0.849 µM (active); with ICS it was 0.447 µM (active); with W2, 0.953 µM (active).
Consider `CN(C)S(=O)(=O)c1ccc(NC(=S)N2CCC(C(O)(c3ccccc3)c3ccccc3)CC2)cc1`, for which the Potency entry in test [17] was “inactive”.
The same measure, in the same setting: then `Cc1[nH]c(/C=C2\C(=O)Nc3ccc(S(=O)(=O)N(C)c4cccc(Cl)c4)cc32)c(C)c1C(=O)N1CCN(C)CC1`, with “inactive”.
